# Screening data deposited in PubChem by The Scripps Research Institute Molecular Screening Center.
# GPR151 activ = activators of human GPR151; PathHunter beta-arrestin GPR151 cells, luminescence; AID 1508602; activation, % at 11.2 µM; 650,000 tested, 1% active; Q8TDV0; in the data active = activation above about 4.9%;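 note: 0% = median of compound wells and 100% = cells with positive control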
# Target sequence (Q8TDV0 whole entry, looked up): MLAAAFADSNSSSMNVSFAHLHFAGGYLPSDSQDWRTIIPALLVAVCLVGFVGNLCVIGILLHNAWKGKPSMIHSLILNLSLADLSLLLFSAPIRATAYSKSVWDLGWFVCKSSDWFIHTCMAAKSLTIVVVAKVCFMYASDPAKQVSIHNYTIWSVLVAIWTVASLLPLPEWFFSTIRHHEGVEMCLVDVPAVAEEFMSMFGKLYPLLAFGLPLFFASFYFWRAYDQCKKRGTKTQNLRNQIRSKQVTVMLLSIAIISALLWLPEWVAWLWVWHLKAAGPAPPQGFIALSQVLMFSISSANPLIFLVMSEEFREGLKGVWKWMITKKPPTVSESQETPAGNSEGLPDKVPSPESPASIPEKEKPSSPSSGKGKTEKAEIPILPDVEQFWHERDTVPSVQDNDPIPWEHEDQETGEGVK
# FBW7 activator = human FBW7 E3 ligase activation, primary screen | 650,000 tested, 0.13% active | AlphaScreen FBW7–phospho-cyclin E peptide binding, activator screen | Q969H0 | normalized activity (activation), % at 26.1 µM | AID 1259310; in the data active = normalized activity above about 1.9%;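 note: purified mutant Fbw7 with reduced substrate affinity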
# MITF inh = human MITF inhibition, primary screen | 650,000 tested, 0.91% active | AlphaScreen MITF homodimerization, bead proximity signal | inhibition, % at 2.6 µM | O75030; in the data active = inhibition above about 50%;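 note: 0% = vehicle wells with protein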
# TEAD-YAP inh = TEAD-YAP interaction inhibition; inhibition, % at 9.12 µM; HEK-TIYL cells, TEAD-Gal4/YAP UAS-luciferase luminescence; 640,000 tested, 1.4% active; in the data active = inhibition above about 32%;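 note: 0% = median of test compound wells and 100% = reference inhibitor wells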
# * = called active by the depositor; . = not tested or not shown. The list is not random: actives were taken first. Their share in the collection is about 3.5%.
SMILES,GPR151 activ,FBW7 activator,MITF inh,TEAD-YAP inh
N#CCN(CC#N)S(=O)(=O)Cc1ccc(Cl)cc1,-1,0,-2,5
CCC(C)NCc1c(C(=O)O)n(Cc2ccccc2C)c2ccccc12 (stereo not drawn),0,0,-14,8
Cc1ccc(C(=O)Nc2ccc(N3CCC(NCC4CCOCC4)CC3)cc2)c(C)c1,1,0,2,12
COc1cc(Nc2nc(C)cc(NCCN(C(C)C)C(C)C)n2)cc(OC)c1OC,0,0,-15,-5
COC(=O)c1cnc(N2CCN(Cc3ccc4c(c3)OCO4)CC2)c2ccccc12,-1,0,2,9
Cc1ccc(C2=C/C(=C\C=C\c3ccccc3)C(=O)O2)cc1,1,0,10,1
O=C(CSc1ncn[nH]1)Nc1ccc(-c2nc3ccccc3s2)cc1,4,1,17,53*
COC(=O)c1c(NC(=O)c2ccc(Cl)c([N+](=O)[O-])c2)sc2c1CCC2,0,0,-2,2
Cc1ccc(N2C(=O)C(Cl)=C(Nc3cccc(O)c3)C2=O)c(C)c1,-1,1,32,36*
O=C1CCC(N2CCN(c3ccccn3)CC2)CCN1Cc1ccc(F)c(F)c1 (stereo not drawn),-1,0,-10,1
CCOC(=O)C1=C(C)NC(SCC(N)=O)=C(C#N)C1c1cccc([N+](=O)[O-])c1 (stereo not drawn),0,0,5,49*
COc1ccc(Br)cc1/C=C1\C(=O)ON=C1C,-1,0,65*,-5
Fc1ccccc1Nc1nc(NCc2ccco2)c2ccccc2n1,1,0,-1,-13
CC(NC(=O)c1ccccc1NC(=O)c1ccc(CN2CCOCC2)cc1)c1ccccc1 (stereo not drawn),0,1,17,-13
C=CCn1c(=S)[nH]c2cc(C(=O)NCCC3=CCCCC3)ccc2c1=O,-1,0,8,-31
Cc1cc(C)c2c(N)c(C(=O)NC(C)c3ccccc3)sc2n1 (stereo not drawn),1,2.3*,16,-14
CC(C)n1cnc2c(NC3CCN(Cc4ccccc4)CC3)nc(-c3ccc(N4CCN(C)CC4)cc3)nc21,0,0,1,28
CCOC(=O)c1c(NC(=O)CSc2nnc(CNC(=O)c3ccccc3C(F)(F)F)n2-c2ccc(F)cc2)sc2c1CCC2,-1,0,-7,5
CN1C(=O)C(=Cc2ccco2)C(=O)N(C)C1=S,-1,-1,71*,6
CCCCCCC(Sc1nc(Cl)cc(NCc2ccc(-c3ccccc3)cc2)n1)C(=O)O (stereo not drawn),2,.,5,.
O=C(NCC1CCOCC1)c1cc(COc2ccc3ncccc3c2)on1,1,0,-10,33*
CCCNc1nc(Nc2ccc3ncccc3c2)nc2c1ncn2-c1ccsc1,1,0,-1,48*
COc1ccc(C(=O)N/C(=C/c2ccc([N+](=O)[O-])cc2)C(=O)Nc2ccc(Br)c(C)c2)c(Cl)c1,-1,0,-4,0
O=C(Nc1nc(-c2ccc3ccccc3c2)cs1)c1cc([N+](=O)[O-])ccc1Cl,0,0,1,37*
Cn1c(=O)n(CC(=O)Nc2ccc3c(c2)OC(C)(C)O3)c2cccnc21,0,0,-8,-3
SMILES,GPR151 activ,FBW7 activator,MITF inh,TEAD-YAP inh
Cc1ncn(-c2ccc(Nc3nccc(-c4cc(C#N)cc(NC(C)C)c4)n3)cc2)n1,1,0,13,10
NS(=O)(=O)c1ccc(NS(=O)(=O)c2ccc(O)c(C(=O)O)c2)cc1,1,0,2,8
CCN1/C(=C/C=C/c2cc[n+](CC)c3ccccc23)C=Cc2ccccc21,0,0,5,9
CC1=CN2C(=N)/C(=C/c3cc(C)n(-c4ccccc4F)c3C)C(=O)N=C2S1,1,0,6,-21
COc1cc2oc(=O)cc(C)c2cc1OC,0,0,6,5
Cc1ccc(-c2c(N3CCN(c4ccccc4F)CC3)c(=O)c2=O)cc1,3,0,-10,0
c1ccc2c(Nc3nccc(Nc4ccc(N5CCOCC5)cc4)n3)nccc2c1,4,0,15,62*
Cc1cc(C)n(CCNC(=O)c2ccc(CN3CCSCC3)[nH]c2=O)n1,2,0,4,-1
CC1=C(C#N)C(c2ccc(C)cc2)C2=C(CC(c3ccccc3)CC2=O)N1 (stereo not drawn),-1,0,2,32*
COc1cccc(N2C(=O)/C(=C\c3ccccc3)N=C2SC)c1,0,0,1,-78
O=C(c1ccco1)N1CCN(c2ncc(-c3ccc(CO)cc3)n3ccnc23)CC1,1,4.8*,5,39*
COc1cc([C@@H]2c3cc4c(cc3[C@H](O)C3COC(=O)[C@@H]32)OCO4)cc(OC)c1OC (stereo partly drawn),1,0,-1,55*
CCN(CC)c1ccc(C(=O)Nc2cc(C(=O)N3CCOCC3)ccc2N2CC3CC(C2)c2cccc(=O)n2C3)cc1 (stereo not drawn),0,0,-2,69*
CNC(=O)C(NC(=O)c1ccccc1)=C1CCCCC1,-1,0,-3,43*
CCOC(=O)c1c(NC(=O)CSc2nnc(CNC(=O)c3cccc(OC)c3)n2-c2ccc([N+](=O)[O-])cc2)sc2c1CCC2,-1,0,6,-7
CC(C)CCN1CCc2nc(COc3ccccc3)c3c(c2C1)CO[C@@H](C)C3,0,0,2,.
C[C@@H]1CC[C@H]2[C@@H](C)C(O)O[C@@H]3OC4(C)CC[C@@H]1[C@]32OO4 (stereo partly drawn),0,0,25,88*
COc1cc(S(=O)(=O)N2CCCc3ccccc32)ccc1Cl,0,1,5,58*
Cn1nc(CC(=O)Nc2ccc3c(c2)OCCO3)c2ccccc2c1=O,-1,0,-6,50*
COc1ccc(-c2nnc(Sc3ccc([N+](=O)[O-])cn3)n2-c2ccccc2)cc1OC,-2,0,15,55*
COc1cccc(C2=Nn3c(nnc3-c3ccccc3O)SC2)c1,-1,1,-8,-1
CCOC(=O)c1ccoc1COC(=O)/C=C/c1ccc(SC)cc1,2,0,7,5
CCOC(=O)c1nnn(-c2nonc2N)c1CN(CC)c1ccccc1,-1,0,-3,-8
CCOC(=O)c1[nH]c(C)c(C(=O)Nc2ccccc2C)c1C,-1,0,-5,44*
COc1ccc(-c2nnc(NC(=O)c3ccc(C(C)(C)C)cc3)s2)cc1,-1,0,-6,-2
SMILES,GPR151 activ,FBW7 activator,MITF inh,TEAD-YAP inh
COC(=O)C/C=N/N=C1/NC(=O)/C(=C/C(=O)O)S1,1,0,57*,9
CCOC(=O)C1=C(C)NC2=C(C(=O)CC(C)(C)C2)C1c1cccc(OC)c1O (stereo not drawn),-1,1.9*,4,11
CCOc1cc(/C=C2\C(=O)ON=C2c2ccccc2)ccc1OC,-1,0,58*,-10
CCOC(=O)N1CCc2c(sc(NC(=O)/C=C/c3cccs3)c2C#N)C1,1,0,0,49*
O=C(c1ccccc1F)N1CCCC(c2nc(N3CCOCC3)ncc2-c2ccncc2)C1 (stereo not drawn),1,0,-4,56*
Cc1ccc(NC(=O)c2ccc(Cl)cc2[N+](=O)[O-])nc1,0,0,13,41*
O=C(NCCc1ccccc1)c1ccc(OC2CCN(C(=O)Cn3cncn3)CC2)cc1,0,0,0,76*
